# UHRF1 binding: UHRF1 methyl-DNA binding inhibition. Q96T88. UHRF1 binding to methylated oligo, TR-FRET. inhibition, % at 4.4 µM. 0.75% of 370,000 active; in the data active = inhibition above about 21%;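 also: UHRF1 SRA domain binding a hemimethylated CpG hairpin DNA probe; 0% = median of test compound wells and 100% = reference inhibitor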
# LEDGF integ inh: blocks HIV-1 LEDGF/p75-dependent DNA integration; TR-FRET IN-LEDGF/p75 DNA integration, Eu/Cy5; inhibition, % at 3.7 µM; 0.64% of 370,000 active;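 active = inhibition above the screen-wide mean plus 3 SD, cut at about 13% in these data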;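 also: signal is the Cy5 over europium emission ratio at 671 and 618 nm; 0% = plate median of compound wells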
# DNMT1 inh: inhibitors of human DNMT1 | 0.83% of 360,000 active | DNMT1 molecular beacon, Hinp1I cleavage, fluorescence | inhibition (reported as % activation of signal), % at 10 µM | P26358; in the data active = inhibition above about 50%
# MBD2 inh: inhibitors of human MBD2 binding to methylated oligonucleotide; Q9UBB5; TR-FRET; inhibition, % at 4.4 µM; 0.31% of 370,000 active; in the data active = inhibition above about 13%
# Target sequence (Q9UBB5 whole entry, looked up): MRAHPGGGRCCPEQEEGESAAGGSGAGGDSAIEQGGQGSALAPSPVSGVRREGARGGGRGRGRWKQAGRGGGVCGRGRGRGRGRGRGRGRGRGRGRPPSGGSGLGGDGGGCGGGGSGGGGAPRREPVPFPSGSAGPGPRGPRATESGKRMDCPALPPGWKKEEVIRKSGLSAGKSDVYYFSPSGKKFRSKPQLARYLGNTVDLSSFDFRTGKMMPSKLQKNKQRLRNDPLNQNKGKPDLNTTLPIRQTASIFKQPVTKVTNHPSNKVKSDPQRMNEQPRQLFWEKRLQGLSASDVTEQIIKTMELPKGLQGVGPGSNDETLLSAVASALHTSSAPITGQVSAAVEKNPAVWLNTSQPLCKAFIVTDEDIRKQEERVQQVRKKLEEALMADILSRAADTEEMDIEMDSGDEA
# rCAG RNA binder: molecules binding r(CAG) RNA repeats. AID 651821. inhibition, % at 3 µM. r(CAG) RNA repeat, TO-PRO-1 dye displacement fluorescence. 1.3% of 370,000 active;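 active = inhibition above the plate cutoff, the mean of all test compounds on that plate plus 3 SD, cut at about 35% in these data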;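 also: 0% = DMSO alone and 100% = 100 µM mitoxantrone as full dye displacement; higher means more dye released from RNA so lower well fluorescence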
# PG9 Ab binder: binds the HIV-1 gp120 antibody PG9; inhibition, % at 6.7 µM; TR-FRET gp120-PG9 antibody binding; 0.43% of 360,000 active; in the data active = inhibition above about 8.5%
# rCAG binder conf: r(CAG) RNA repeat binding, confirmation; shares compounds with rCAG RNA binder; TO-PRO-1 dye displacement fluorescence; inhibition, % at 3 µM; 70% of 4,300 active;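 active = inhibition above a per-plate cutoff, the mean inhibition of sample wells plus 3 SD, cut at about 35% in these data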;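 also: loss of TO-PRO-1 fluorescence as compound displaces dye from 1x1 AA loop RNA; 0% = DMSO only wells and 100% = 100 µM mitoxantrone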
# DNA CAG counter: counter-screen for rCAG RNA binders: DNA CAG dye complex inhibitors | 94% of 4,300 active | shares compounds with rCAG RNA binder | d(CAG) DNA oligo TO-PRO-1 dye displacement, fluorescence | inhibition, % at 3 µM;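 active = inhibition above its plate's cutoff, the mean test-well inhibition plus 3 SD, cut at about 4.8% in these data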;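 also: 0% = DNA dye mix with DMSO and 100% = 100 µM mitoxantrone; hits displace the dye from DNA and so lower well fluorescence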
# DNA CAG DR: DNA CAG dye complex inhibition, dose response counter-screen; 20% of 250 active; DNA CAG/GTC duplex TO-PRO-1 dye displacement fluorescence; shares compounds with rCAG RNA binder; AID 686960; IC50, µM; in the data active = IC50 below about 10 µM
# * marks the source's active call; other numbers are inactive results; i = inactive; . = no result shown. Hits are enriched below; roughly 3.5% of the tested compounds scored in any of these assays.
SMILES,UHRF1 binding,LEDGF integ inh,DNMT1 inh,MBD2 inh,rCAG RNA binder,PG9 Ab binder,rCAG binder conf,DNA CAG counter,others
NC(COCc1ccccc1)c1csc(NC(=O)Nc2cccc(Cl)c2)n1 (configuration not stated),-1.0,8.6,-20.2,2.1,47.9*,-1.4,24.0,5.5*,
CO[C@H]1C=CO[C@@]2(C)Oc3c(C)c(O)c4c(O)c(c(C=NN5CCN(C)CC5)c(O)c4c3C2=O)NC(=O)C(C)=CC=C[C@H](C)[C@H](O)[C@@H](C)[C@@H](O)[C@@H](C)[C@H](OC(C)=O)[C@@H]1C,-9.7,11.3,-15.7,-12.1,77.5*,-10.5,78.7*,48.9*,
O=C(c1ccc2nc(-c3ccco3)c(-c3ccco3)nc2c1)N1CCN(c2ncccn2)CC1,11.9,34.0*,28.4,4.0,34.5*,-1.0,49.4*,21.8*,
COc1ccc(N(CC(=O)NCc2ccccc2Cl)S(=O)(=O)c2c(C)n[nH]c2C)cc1,1.7,0.3,-4.9,6.7,0.2,1.0,.,.,
COc1cccc(/C=C2/C(=O)NN(c3ccc(C)c(C)c3)C2=O)c1,-3.6,4.8,-0.8,-6.9,71.9*,-2.4,34.0,9.5*,
CCCSc1nnc(NC(=O)CSc2nc3[nH]c(=O)cc(O)c3s2)s1,-0.7,0.5,6.8,-2.2,37.5*,-3.2,26.8,7.8*,
COc1ccccc1OCC(=O)Nc1ccc(S(=O)(=O)Nc2onc(C)c2C)cc1,0.5,2.6,1.1,-3.0,13.3,1.6,.,.,
O=C(NC(C(=O)N/N=C/c1cccc2ccccc12)c1n[nH]c(=O)c2ccccc12)c1ccccc1 (configuration not stated),-1.8,-3.2,-9.3,-5.5,13.8,-0.6,.,.,
Nc1[nH]n2c(=O)cc(-c3ccccc3)nc2c1N=Nc1ccc(S(N)(=O)=O)cc1,-13.6,-0.5,-4.0,-6.3,44.4*,-7.2,21.8,5.5*,
Nc1ccc(C(=O)N/N=C\c2cc(N=Nc3cccc4ccccc34)ccc2O)cc1,2.2,1.5,43.8,0.7,39.1*,0.4,28.6,15.2*,
Cc1ccc([C@H]2C(C(=O)O)=C[C@@H](C(C)(C)C)N2S(=O)(=O)c2ccc(C)cc2)cc1,2.4,2.2,3.0,3.8,41.6*,-0.8,34.1,11.9*,
N#Cc1c(-c2ccc(F)cc2)cc(-c2cccs2)nc1SCC(=O)O,-4.2,2.1,-1.8,-1.5,56.2*,-0.1,45.3*,14.2*,
CC1=Nc2cc(C(=O)O)ccc2Sc2ccc(Br)cc21,-0.7,0.3,17.6,1.8,50.5*,-1.4,55.2*,22.1*,
CCc1nnc(NS(=O)(=O)c2ccc(N/C=C(\C=O)c3nc4cc(Cl)ccc4o3)cc2)s1,-2.5,5.9,-4.5,0.2,41.5*,-2.3,76.0*,39.8*,
CCc1nonc1NC(=O)c1oc2ccccc2c1C,-1.2,-0.6,-1.0,-0.5,0.2,-2.3,.,.,
COc1ccc(CN(C)CC(=O)Nc2cccc(S(=O)(=O)N3CCCC3)c2)cc1F,-1.9,-1.2,-8.1,-2.5,7.5,-0.6,.,.,
CCc1nnc(NS(=O)(=O)c2ccc(N3C(=O)C4CC=C(Cl)CC4C3=O)cc2)s1 (configuration not stated),-1.9,2.6,2.9,-0.6,49.1*,-1.6,25.9,7.6*,
COc1ccc(-c2csc(NC(=S)NC(=O)/C=C/c3ccco3)n2)cc1Br,1.7,1.6,39.6,4.1,66.8*,0.9,33.5,16.3*,
COc1ccc(CC(N)c2csc(NC(=O)Nc3cccc(C(F)(F)F)c3)n2)cc1 (configuration not stated),-0.7,8.7,-17.4,-4.2,47.0*,-0.5,26.1,7.1*,
CCOC(=O)Cc1csc(SCC(=O)Nc2nccs2)n1,0.0,-2.9,1.1,0.3,-1.9,-1.9,.,.,
O=C(CN1C(=O)/C(=C2/SC(=S)N(CCS(=O)(=O)O)C2=O)c2ccccc21)Nc1cccc(Br)c1,-1.5,-0.7,8.6,-0.1,72.9*,-2.1,80.3*,49.1*,
O=C(Nc1cc(S(=O)(=O)N2CCOCC2)ccc1O)c1ccc(NS(=O)(=O)c2ccc(Cl)s2)cc1,-1.9,1.9,11.2,-2.3,63.8*,2.4,42.0*,12.2*,
Cc1ccc(C)c(NC(=O)CSc2sc3c(O)cc(=O)[nH]c3c2C#N)c1,15.3,2.9,15.2,1.4,51.1*,1.2,29.0,11.2*,
C=CCn1cnc2c(oc3ccccc32)c1=O,-0.7,-0.4,2.1,5.8,3.3,-2.9,.,.,
COc1ccccc1NC(=O)c1cc2ccccc2o/c1=N\O,-2.5,0.3,4.8,-3.7,6.0,0.2,.,.,
SMILES,UHRF1 binding,LEDGF integ inh,DNMT1 inh,MBD2 inh,rCAG RNA binder,PG9 Ab binder,rCAG binder conf,DNA CAG counter,others
Cc1ccccc1NC(=O)CC1S/C(=N/c2nccs2)N(C)C1=O (configuration not stated),0.2,0.6,2.9,4.5,0.6,1.4,.,.,
O=C(COC(=O)c1cc(S(=O)(=O)N2CCCC2)ccc1O)Nc1ccc(SC(F)F)cc1,-1.4,-1.3,-4.8,-4.8,45.5*,-2.4,40.4*,11.1*,
Cc1cc2oc(=O)cc(CN3CCCCC3)c2cc1C(C)C,0.8,1.6,0.2,2.4,3.1,-1.0,.,.,
N#Cc1c(C(F)(F)F)cc(-c2cccs2)nc1SC(C(=O)O)c1ccccc1 (configuration not stated),0.6,8.5,-3.9,-2.3,77.8*,-0.1,77.5*,31.1*,DNA CAG DR=i
COc1cc2c3nnc(-c4ccc(F)cc4)c-3cn(Cc3ccc(F)cc3)c2cc1OC,2.0,1.4,-4.1,-4.5,13.2,0.5,.,.,
Cc1nc2ccc(NC(=O)c3cc([N+](=O)[O-])cc([N+](=O)[O-])c3Cl)cc2s1,-9.0,0.0,-12.9,1.7,94.5*,0.3,55.2*,21.9*,
Cc1ccc(NC(=O)CSc2nc3ccccc3c(=O)n2CCCC(=O)NCC2CCCO2)cc1 (configuration not stated),0.3,0.2,0.4,-3.3,-2.1,-0.2,.,.,
CCC(NS(=O)(=O)c1ccc2c(c1)Cc1cc(S(=O)(=O)NC(CC)C(=O)O)ccc1-2)C(=O)O (configuration not stated),1.7,2.2,-0.8,1.1,5.2,-3.4,.,.,
COc1cc(/C=C/c2ccc3cccc(O)c3n2)c(Br)cc1O,-2.2,-0.3,-7.9,-8.2,47.6*,-0.7,44.6*,21.2*,
Cc1ccc(C2C(C#N)=C(N)OC3=C2C(=O)CCC3)s1 (configuration not stated),1.9,2.3,1.4,-5.1,-2.1,1.4,.,.,
OC(c1cccc(Cl)c1)c1nc(-c2cnc3ccccc3c2)cs1 (configuration not stated),1.8,-4.7,-13.1,-1.8,5.3,-0.7,.,.,

# Screens from PubChem BioAssay.
